Measured values reported in PubChem BioAssay.
Records with an inconclusive call do not appear. Activity calls are given as the source filed them.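 How the source made its calls, unless noted: active means viability increase at or above a cutoff of the median across tested compounds plus 3 SD (cut at about 8.5% in these data, passing the limit was not always enough); inconclusive means some gains above the cutoff, reason not given; inactive means the rest.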

Tests used:
[1] = Her2 expression decrease, cell viability multiplex – SKBR3 breast tumor cells, AlphaScreen, ATP viability, primary screen (AID 461;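 active means Her2 level under about 52% in both replicate screens, with viability over 70% of control, limit read from the data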;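 on Her2 level: lower value means less Her2 protein in the cells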;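 on viability: percent of carrier control wells set as 100% viability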); details: SKBR3 Her2 protein level, 18-24 h, measured here: SKBR3 viability, ATP luminescence, at 10 µM
[2] = target: Receptor tyrosine-protein kinase erbB-2 (Homo sapiens) (UniProt P04626); assay: as above; details: 18-24 h, at 10 µM, stronger effect = lower value
[3] = reduced viability of SK-BR-3 breast cancer cells – cell-based, 24 h, human, pilot screen (AID 572;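 active means viability at or below 10% of carrier control in both of two separate runs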;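 further: compound exposure lasted between 18 and 24 h rather than exactly 24 h; 100% = carrier-treated control wells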); details: SK-BR-3 viability, CellTiter-Glo luminescence, at 10 µM, stronger effect = lower value
[4] = HUVEC growth inhibition – cell-based, human, primary screen (AID 575;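 active means viability at or below 30% in both replicate assays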;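 further: 100% = median of untreated cell wells with 0.1% DMSO on each plate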); details: HUVEC proliferation, CellTiter-Glo luminescence, 72 h; at 10 µM; stronger effect = lower value
[5] = H69AR cell proliferation blockers – human, duplicate replicates, primary screen (AID 580;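 active means viability at or under a set limit in both replicates, limit being median viability minus 3 SD, cut at about 48% in these data, passing the limit was not always enough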;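 further: 100% = mean luminescence of untreated wells and 0% = no signal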); details: H69AR lung tumor cells viability, ATP luminescence, 72 h; at 10 µM; stronger effect = lower value
[6] = MRP1 drug-resistance reversers in H69AR cells – cell-based, doxorubicin co-treatment, pilot screen (AID 601;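 active means viability loss from added drug above about 55%, and viability with drug at most 40%, in both replicates, limit read from the data, passing the limit was not always enough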); details: CellTiter-Glo, 72 h, at 10 µM; for differential viability (reversal): stronger effect = higher value
[7] = yeast transport mutant growth inhibition pilot in 384-well plates, post-Golgi transport modulator project (AID 636; in the data active means inhibition above about 31%); details: absorbance 615 nm, about 18 h, stronger effect = higher value
[8] = growth suppression of yeast trafficking mutant, preliminary HTS, modulators of trafficking downstream of Golgi apparatus project, 1536-format plate, OD 615 nm (AID 637; in the data active means inhibition above about 30%); details: yeast transport mutant growth, absorbance 615 nm, 18 h; stronger effect = higher value
[9] = S. cerevisiae growth inhibition in permissive medium (OD615), pilot counter-assay for S. cerevisiae lifespan shortening project, permissive growth control (AID 705;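 active means growth inhibition above 25% in both replicates, a cutoff set 3 SD above the mean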); details: OD615, 24 h, at 10 µM, stronger effect = higher value
[10] = S. cerevisiae growth inhibition in restrictive medium, OD615, pilot screen, restrictive growth control, yeast lifespan reduction project (AID 706;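 active means growth inhibition above a set limit, 3 SD over mean compound inhibition, in both replicates, cut at about 43% in these data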;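 further: modified DeaD lifespan yeast strain shifted to restrictive glucose medium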); details: OD615, 48 h, at 10 µM, stronger effect = higher value
[11] = doxorubicin toxicity protection in MRP-1 cells – H69AR cells, CellTiter-Glo, duplicate, MRP-1 activator project, pilot screen (AID 807); details: H69AR viability with doxorubicin, CellTiter-Glo luminescence; at 10 µM; stronger effect = higher value;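 further: compound pretreatment 18-22 h then 72 h combined with doxorubicin; 0% = doxorubicin alone and 100% = vehicle without doxorubicin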
[12] = viability of HCT116 without oncogenic beta-catenin – human colon tumor cells, pilot screen (AID 823;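 active means cell viability at or below a set limit in both duplicate runs, the limit being the all-compound median minus 4 SD, cut at about 23% in these data, passing the limit was not always enough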;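 further: 0% = wells killed by 20 µM Hyamine and 100% = untreated DMSO cell wells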); details: HCT116 beta-catenin knockout viability, CellTiter-Glo, 60 h; at 10 µM; stronger effect = lower value
[13] = viability of PTEN-null HCT116 cells – cell-based, HCT116 clonal line, CellTiter-Glo, pilot screen (AID 824;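 active means viability at or below 27.92% in each of two runs, the all-compound median minus 4 SD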;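 further: 0% = 20 µM Hyamine control and 100% = vehicle cell control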); details: HCT116 PTEN-deleted viability, 60 h, at 10 µM, stronger effect = lower value
[14] = RAM pathway blockade in budding yeast – dse1pr::URA3 reporter, 5-FOA selection, pilot screen (AID 869;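 active means inhibition over a set limit, the all-compound mean plus 3 SD, in both replicate runs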;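 further: 0% = DMSO wells with no growth and 100% = 10 µM 1-NA-PP1 with full growth; RAM network block rescues cells from 5-FOA so hits raise OD615 growth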); details: S. cerevisiae dse1pr::URA3 5-FOA growth, OD615, 2 d; at 10 µM; stronger effect = higher value; strain carries analog-sensitive mutant Cbk1 kinase
[15] = RAM signaling pathway blockade in yeast – S. cerevisiae, Pdr1DBD-CYC8 efflux-inhibited sensitized strain, primary screen (AID 1298;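 active means RAM network inhibition above 8.4% in each of two replicates, 3 SD over the compound average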;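 further: 0% = DMSO untreated cells without growth and 100% = 10 µM 1-NA-PP1 full growth; higher means more yeast growth rescued from 5-FOA killing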); details: S. cerevisiae cbk1-as DSE1-URA3 strain, 5-FOA growth OD615, 2 d; at 50 µM; stronger effect = higher value
[16] = H69AR cells + 2 uM doxorubicin, measured here: viability with 2 uM doxorubicin, stronger effect = lower value
[17] = H69AR cells, compound alone cytotoxicity

Receptor tyrosine-protein kinase erbB-2 (Homo sapiens), sequence (P04626 whole entry, looked up): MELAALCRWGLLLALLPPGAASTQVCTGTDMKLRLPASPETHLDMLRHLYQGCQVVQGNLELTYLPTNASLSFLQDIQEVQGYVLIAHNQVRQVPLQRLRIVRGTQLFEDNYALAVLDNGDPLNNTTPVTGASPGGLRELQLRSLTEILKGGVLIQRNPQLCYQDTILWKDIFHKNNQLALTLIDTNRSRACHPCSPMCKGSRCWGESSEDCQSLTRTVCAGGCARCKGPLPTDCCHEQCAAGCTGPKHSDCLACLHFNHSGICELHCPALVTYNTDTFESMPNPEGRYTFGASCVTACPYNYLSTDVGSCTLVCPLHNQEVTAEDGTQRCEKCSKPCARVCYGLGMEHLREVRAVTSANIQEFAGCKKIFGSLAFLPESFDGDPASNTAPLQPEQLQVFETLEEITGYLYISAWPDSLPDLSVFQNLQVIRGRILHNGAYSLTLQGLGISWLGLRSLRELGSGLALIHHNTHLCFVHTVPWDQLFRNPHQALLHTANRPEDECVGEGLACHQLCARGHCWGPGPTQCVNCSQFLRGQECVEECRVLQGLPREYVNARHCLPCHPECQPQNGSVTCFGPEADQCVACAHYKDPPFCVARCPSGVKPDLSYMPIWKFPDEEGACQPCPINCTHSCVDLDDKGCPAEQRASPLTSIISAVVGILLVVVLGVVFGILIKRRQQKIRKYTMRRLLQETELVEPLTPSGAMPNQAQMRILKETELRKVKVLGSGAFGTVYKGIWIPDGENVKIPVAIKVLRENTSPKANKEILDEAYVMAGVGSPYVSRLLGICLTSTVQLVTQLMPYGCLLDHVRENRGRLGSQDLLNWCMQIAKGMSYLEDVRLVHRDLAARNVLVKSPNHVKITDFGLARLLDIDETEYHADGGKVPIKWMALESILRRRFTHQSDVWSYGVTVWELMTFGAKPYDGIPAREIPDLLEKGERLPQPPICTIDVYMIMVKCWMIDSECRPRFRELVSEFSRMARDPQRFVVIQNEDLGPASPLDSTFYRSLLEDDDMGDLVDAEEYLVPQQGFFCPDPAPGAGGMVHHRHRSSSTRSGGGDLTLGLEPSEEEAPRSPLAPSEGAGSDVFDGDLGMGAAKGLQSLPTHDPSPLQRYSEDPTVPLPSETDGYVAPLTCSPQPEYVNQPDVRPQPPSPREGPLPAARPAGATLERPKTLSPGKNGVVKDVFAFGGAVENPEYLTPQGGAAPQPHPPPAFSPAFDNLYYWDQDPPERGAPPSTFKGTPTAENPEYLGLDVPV

Cc1ccc(C)n1-n1c(C)nc2sc(-c3ccccc3)cc2c1=O
90.8%: viability [6, 16]
81.9%: viability [6, 17]
inactive: Her2 level [2] 106% | viability [3] 89% | viability [4] 80.3% | viability [5] 81.9% | differential viability (reversal) ([6]; H69AR cells + 2 uM doxorubicin) -8.97% | inhibition [7] -0.38% | inhibition [8] 2.67% | growth inhibition [9] -3.25% | growth inhibition [10] -27.4% | viability increase [11] 1.12% | viability [12] 54.6% | viability [13] 61% | inhibition [14] 0.52% | RAM network inhibition [15] 9.68%
89%: viability [1]

Cc1cc(C)c(NC(=O)Cn2cc3c(n2)CCCC3)c(C)c1
inactive: Her2 level [2] 103% | viability [3] 87.5% | viability [4] 104% | viability [5] 96.5% | differential viability (reversal) ([6]; H69AR cells + 2 uM doxorubicin) -3.94% | inhibition [7] -6% | inhibition [8] 5.74% | growth inhibition [9] 6.13% | growth inhibition [10] 12.4% | viability increase [11] -0.84% | viability [12] 109% | viability [13] 94.9% | inhibition [14] 2.3% | RAM network inhibition [15] 4.34%
100%: viability [6, 16]
87.5%: viability [1]
96.5%: viability [6, 17]

Oc1ccccc1-c1nnc(COc2ccc(Cl)cc2Cl)o1
76.1%: viability [6, 16]
96%: viability [1]
63.3%: viability [6, 17]
inactive: Her2 level [2] 97.5% | viability [3] 96% | viability [4] 101% | viability [5] 63.3% | differential viability (reversal) ([6]; H69AR cells + 2 uM doxorubicin) -12.9% | inhibition [7] -8.8% | inhibition [8] 0.5% | growth inhibition [9] -10.2% | growth inhibition [10] -11.7% | viability increase [11] -1.77% | viability [12] 92.3% | viability [13] 86.6% | inhibition [14] 1.82% | RAM network inhibition [15] 7.07%

O=C(c1ccc(Br)o1)N(Cc1ccccc1)c1ccccn1
93.5%: viability [1]
90.7%: viability [6, 16]
92.9%: viability [6, 17]
inactive: Her2 level [2] 102% | viability [3] 93.5% | viability [4] 99.6% | viability [5] 92.9% | differential viability (reversal) ([6]; H69AR cells + 2 uM doxorubicin) 2.17% | inhibition [7] 1.49% | inhibition [8] -0.98% | growth inhibition [9] -3.17% | growth inhibition [10] -6.46% | viability increase [11] -6.28% | viability [12] 94.9% | viability [13] 84% | inhibition [14] 1.94% | RAM network inhibition [15] 12%

Cn1c(/C=N/n2cnnc2)nc2ccccc21
100%: viability [1]
83.4%: viability [6, 17]
inactive: Her2 level [2] 78% | viability [3] 100% | viability [4] 105% | viability [5] 83.4% | differential viability (reversal) ([6]; H69AR cells + 2 uM doxorubicin) -14.4% | inhibition [7] -0.26% | inhibition [8] -5% | growth inhibition [9] -4.11% | growth inhibition [10] -2.04% | viability increase [11] -3.76% | viability [12] 94% | viability [13] 94.2% | inhibition [14] 0.41% | RAM network inhibition [15] 5.84%
97.8%: viability [6, 16]

Cc1cn2c(-c3ccc(Cl)cc3)nnc2s1
95.2%: viability [6, 17]
inactive: Her2 level [2] 92.5% | viability [3] 96% | viability [4] 74.7% | viability [5] 95.2% | differential viability (reversal) ([6]; H69AR cells + 2 uM doxorubicin) -3.87% | inhibition [7] -3.87% | inhibition [8] 4.67% | growth inhibition [9] -8.55% | growth inhibition [10] 16.2% | viability increase [11] -0.6% | viability [12] 97.6% | viability [13] 90.3% | inhibition [14] 2.66% | RAM network inhibition [15] 4.88%
99.1%: viability [6, 16]
96%: viability [1]

O=C(Nc1nnc(-c2ccc(Cl)cc2)o1)C1CCCCC1
86.5%: viability [6, 16]
inactive: Her2 level [2] 99% | viability [3] 87.5% | viability [4] 67% | viability [5] 69.2% | differential viability (reversal) ([6]; H69AR cells + 2 uM doxorubicin) -17.3% | inhibition [7] -7.2% | inhibition [8] -2.33% | growth inhibition [9] 4.85% | growth inhibition [10] 8.62% | viability increase [11] -1.38% | viability [12] 54.2% | viability [13] 58.2% | inhibition [14] 1.51% | RAM network inhibition [15] 1.36%
87.5%: viability [1]
69.2%: viability [6, 17]

CCOC(=O)C(C)(C)Sc1nc2c(cnn2-c2ccc(Cl)cc2)c(=O)[nH]1
76%: viability [1]
85.4%: viability [6, 16]
inactive: Her2 level [2] 91% | viability [3] 76% | viability [4] 64.4% | viability [5] 81.9% | differential viability (reversal) ([6]; H69AR cells + 2 uM doxorubicin) -3.56% | inhibition [7] -2.05% | inhibition [8] 2.5% | growth inhibition [9] -5.47% | growth inhibition [10] -0.62% | viability increase [11] -2.17% | viability [12] 91.9% | viability [13] 78.2% | inhibition [14] 1.89% | RAM network inhibition [15] 6.14%
81.9%: viability [6, 17]

CC1=C(C(=O)OCc2ccccc2)C(c2ccco2)n2ncnc2N1 (stereo not drawn)
98.5%: viability [1]
inactive: Her2 level [2] 95% | viability [3] 98.5% | viability [4] 87.1% | viability [5] 112% | differential viability (reversal) ([6]; H69AR cells + 2 uM doxorubicin) 23% | inhibition [7] -2.95% | inhibition [8] 2.67% | growth inhibition [9] 3.25% | growth inhibition [10] -3.8% | viability increase [11] -2.11% | viability [12] 92.8% | viability [13] 89% | inhibition [14] 0.83% | RAM network inhibition [15] 1.02%
112%: viability [6, 17]
88.7%: viability [6, 16]
